Data published in PubChem BioAssay AID624288 (National Center for Advancing Translational Sciences (NCATS), 2012).
Among all 340,000 compounds or so, about 1,400 (0.41%) were called active. Not shown: some 4% with an inconclusive outcome. Calls follow the shape of the full dose curve; cell line not stated here. The full list was thinned out, with actives kept by preference.

assay: qHTS for Antagonists of gsp, the Etiologic Mutation Responsible for Fibrous Dysplasia/McCune-Albright Syndrome: qHTS; conditions: gsp-mutant cells, cAMP HTRF, 30 min; series mostly up to 76.9 µM; activity change, negative = inhibition: at the top concentration; also: nearly all actives have a fitted effect of over 65% in size
Description: McCune-Albright syndrome (MAS) is a rare disease caused by somatic mutations in Gsgsp), a widely expressed protein central in signal transduction from G-coupled protein receptors (GPCRs). The disease symptoms are diverse, owing to the fact that the patients are mosaics with varying degrees of tissue involvement. Greater than 90% of the mutations in Gs in MAS occur at the R201 position and are equally divided between R201H and R201C. The R201 residue is central in the intrinsic GTPase activity of Gs and the H and C mutations lead to loss of, or impairment of, the GTPase activity. The intrinsic GTPase activity is necessary to terminate the interaction between Gs and adenylate cyclase, and to terminate the cAMP-mediated signaling of the given GPCR pathway. Thus, these activating mutations lead to ligand-independent activation of GPCR pathways. The tissue phenotype is determined by the role of Gs in the function of a given cell, and excess Gs/cAMP signaling in that cell. For example, pituitary somatotrophs overproduce growth hormone in a growth hormone releasing hormone-independent fashion, and gigantism/acromegaly ensues. Skeletal stem cells in the bone marrow behave as if they are under constant parathyroid hormone stimulation and fail to differentiate into osteoblasts and osteocytes, and proliferate as immature osteogenic cells and lead to the marrow fibrosis of fibrous dysplasia of bone. The goal of this project is to identify molecules with inhibitory activity at gsp mutations that will not only allow for in-depth study of the underlying molecular and cellular pathophysiology, but also serve as compounds from which drugs to treat FD/MAS can be developed NIH Chemical Genomics Center [NCGC] NIH Molecular Libraries Probe Centers Network [MLPCN] MLPCN Grant: IRP-FT-DE-2011-01 Assay Submitter (PI): Michael Collins, NIDCR
1.#Seed 2000 cells/well in 6 ul DMEM 10% FBS, 1% Pen/Strep, 0.5 mg/ml G418 2.#Incubate 16-24 hr at 37C, 5% CO2, 95% humidity 3.#Aspirate leaving 1 ul residual volume 4.#Dispense 5 ul/well DPBS + 1 mM CaCl2, 0.5 mM MgCl2, 0.05% BSA, 0.005% Tween 20 5.#Aspirate leaving 2 ul residual volume 6.#Dispense 23 nl/well compounds in DMSO 7.#Dispense 1 ul/well 300 uM Ro-20174 in DMEM 10% FBS 8.#Incubate 30 min at 37C, 5% CO2, 95% humidity 9.#Dispense 1.5 ul/well HTRF reagent: cAMP-d2 in lysis buffer 10.#Dispense 1.5 ul/well HTRF reagent: anti-cAMP antibody-K in lysis buffer 11.#Incubate 30 min at room temperature 12.#Detect HTRF signal using EnVision plate reader
% is scaled to controls: 0 for no effect and ±100 for the full control effect; potency is read from the fitted curve at half-maximal effect.

Activity change, negative = inhibition, inactive:
CCOc1ccc2c(c1)C(c1ccc(C)cc1)=NNC(c1ccc(C)cc1)=N2 -5.6%
O=C(COC(=O)c1ccccc1)Nc1cccc(S(=O)(=O)N2CCOCC2)c1 -5.44%
CC(C)[C@@H](C(=O)OCC(=O)c1ccc2c(c1)NC(=O)CO2)N1C(=O)c2ccccc2C1=O -7.63%
CC(=O)C12CC(C)=C(C)CC1CC1C3CCC4=CC(=O)CCC4(C)C3CCC12C (stereo unspecified) -11.6%
COc1ccc(/C=C2\SC(=S)N(CC(=O)NNC(=O)c3ccncc3)C2=O)cc1 -14.4%
O=C(c1ccc(N2CCOCC2)c([N+](=O)[O-])c1)N1CCN(c2ccccc2F)CC1 -2.65%
CC(=O)Oc1ccc2c(c1)C(=O)c1ccccc1C2=O -0.802%
CC(=O)c1ccc(NC(=O)C(C)OC(=O)c2ccc(NS(=O)(=O)c3ccc4[nH]c(=O)[nH]c4c3)cc2)cc1 (stereo unspecified) 3.15%
CC(C)OCCCNC(=O)c1cc(Sc2ccc(F)cc2)nc2ccccc12 16%
COc1cc(C2c3cc4c(cc3C(O)C3COC(=O)C23)OCO4)cc(OC)c1OC (stereo unspecified) 16.2%
NC(=O)C1(Nc2ccc([N+](=O)[O-])cc2)CCCC1 7.87%
COc1ccc2oc(N)nc2c1 7.22%
CCCN(CC(=O)Nc1ccccc1C)C(=O)c1ccc(OCC(=O)N2CCOCC2)c(OCC)c1 -2.96%
CS(=O)(=O)N(CC(=O)Nc1ccc(Cl)c(Cl)c1)C1CCCCC1 -26.2%
CCc1c(Nc2ccccc2Cl)nc(N)[nH]c1=O 8.47%
Cc1cc(C(=O)NC2CCCc3c2cnn3-c2cccc(C)c2C)c(C)o1 (stereo unspecified) -32.6%
Cc1onc(-c2c(F)cccc2Cl)c1C(=O)Nc1cccc(S(=O)(=O)N2CCCCC2)c1 -15.9%
COc1ccc(/C=N/NC(=O)Nc2ccc3nsnc3c2)c(OC)c1 -3.26%
COC(=O)Cc1c(-c2[nH]c3ccccc3c2CC(=O)OC)[nH]c2ccccc12 -8.15%
Cc1nc2ccc(NC(=O)c3cccc(S(=O)(=O)N4CCOCC4)c3)cc2s1 -11.8%
O=C(NN=CC=Cc1ccccc1)C(O)C(O)C(=O)NN=CC=Cc1ccccc1 (stereo unspecified) 8.92%
FC(F)(F)c1ccc(-c2cccc3c2C2CC3CCN2Cc2ccccc2)cc1 (stereo unspecified) -6.66%
COc1ccc(-c2nnc(SCC(=O)Nc3cccnc3Cl)n2C)cc1 -1.39%
Cc1ccnc(NS(=O)(=O)c2ccc(NC(=O)c3oc4ccccc4c3C)cc2)n1 -23.2%
O=C(c1cccnc1)N(Cc1ccccc1)C(=O)c1cccnc1 5.46%
CCOC(=O)c1ccc2[nH]c(C)c(CN3CCN(C)CC3)c(=O)c2c1 4.58%
COc1ccc(/C=C2\SC(=O)N(CCC(=O)NC3CCS(=O)(=O)C3)C2=O)cc1 (stereo unspecified) -10.6%
COc1ccc(/C=C2\SC(=O)N(CCC(=O)NCCCn3ccnc3)C2=O)cc1 -8.39%
CCn1nccc1C(=O)Nc1ccc(Cl)c(Cl)c1 -12.3%
Cc1cc(C(=O)Nc2c(C)nn(Cc3ccccc3)c2C)on1 7.49%
O=c1c2ccccc2c(-c2ccccc2)nn1-c1ccccn1 -1.84%
CCCCC(=O)NC(c1ccc(OC)c(OC)c1)c1ccc2cccnc2c1O (stereo unspecified) -9.19%
C(=N/Nc1cc(N2CCOCC2)nc(N2CCOCC2)n1)/c1ccccc1 -27.6%
Cc1cccc(NC(=O)CSc2nnc(-c3ccco3)o2)c1 16%
Cc1ccc(OCCNC(=O)c2cccc(S(=O)(=O)N3CCN(Cc4ccccc4)CC3)c2)cc1 -9.83%
COc1ccc(CCNC(=O)COc2cc(C)cc3oc(=O)c(C)c(C)c23)cc1OC 4.24%
COCC(=O)N(C)[C@H]1C[C@H]2c3cc(Oc4ccccc4C)ccc3CCN2C(=O)[C@H]1[C@H](C)O -3.43%
O=C(Cc1ccc(S(=O)(=O)N2CCOCC2)s1)Nc1ccc(Br)c(C(F)(F)F)c1 -38.2%
CCN1C[C@@H]2[C@@H]3C(=O)N(Cc4ccccc4)C(=O)[C@@H]3[C@](C)(C1=O)N2C(=O)c1ccc(C(C)(C)C)cc1 0.48%
CNN/C(N=Cc1ccc([N+](=O)[O-])s1)=N\S(=O)(=O)c1cc(C)c(Cl)cc1SCc1ccccc1 7.48%
O=C1/C(=C\c2ccc(O)cc2)CCC1CNc1ccc(Cl)cc1 (stereo unspecified) -3.99%

Potency, active:
O=C(Nc1cccc(S(=O)(=O)Nc2ccc(Cl)cc2)c1)c1ccc2c(c1)OCCO2 35.5 µM
O=C(NC(Nc1nc2ccc([N+](=O)[O-])cc2s1)(C(F)(F)F)C(F)(F)F)c1ccccc1 3.98 µM
CC(=O)Nc1ccc(S(=O)(=O)N2CCN(CCCOc3cc(C)ccc3C)CC2)cc1 31.6 µM
Cc1[nH]n(-c2cccc(Cl)c2)c(=O)c1-c1ccc(Cl)cc1 28.2 µM
O=C(Nc1nnc(S(=O)(=O)N2CCOCC2)s1)c1cccc(Br)c1 44.7 µM
CC(=O)OCC(COC(C)=O)OC(C)=O 35.5 µM
Cc1nc2c(C(=O)NCc3ccc4c(c3)OCO4)c[nH]n2c(=O)c1Cc1ccccc1F 28.2 µM
N#Cc1c(-c2ccccc2)nc(SCc2cccc(C(F)(F)F)c2)[nH]c1=O 50.1 µM
Cc1cc(NC(=O)COc2ccccc2C#N)no1 31.6 µM
O=c1c(-c2ccc3c(c2)OCCO3)c(C(F)(F)F)oc2cc(O)cc(O)c12 39.8 µM
